We go through 14 compounds from PubChem BioAssay (NCI).

This is part of a sample that, as a whole, favours compounds with a hit. Of some 83,000 tested, about 20% had one in any assay.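 Note: values are percent growth. 100 is the growth of untreated cells, values between 100 and 0 indicate rising inhibition; between -100 and 0 indicates cell death.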 Values without a mark were called inactive. Active and inactive are the calls of the source. How the source made its calls: active means growth percent below 10; inactive means the rest.

Among the test systems are RPMI-8226 leukemia; OVCAR-8 ovarian; OVCAR-4 ovarian; SK-OV-3 ovarian; IGROV1 ovarian; OVCAR-3 ovarian; HS 578T breast; NCI/ADR-RES ovarian; T-47D breast; OVCAR-5 ovarian.
Common to all, as to assay: NCI-60 one-dose screen, 48 h (100 = growth as untreated, 0 = no growth, -100 = all killed)
Common to all, as to conditions: 10 µM unless noted

Regarding `CC(C)[C@H](NC(=O)Cn1cc(C(=O)O)nn1)C(=O)O`, the growth with RPMI-8226 leukemia is 105%; in the assay with OVCAR-8 ovarian it was 98.1%; with OVCAR-4 ovarian, 104%; with SK-OV-3 ovarian, 106%; in the assay on IGROV1 ovarian, 111%; in the assay with OVCAR-3 ovarian, 108%. Further, the growth in the assay with HS 578T breast was 112%; in the assay on NCI/ADR-RES ovarian, 106%; with T-47D breast it was 106%.

Regarding `C=C[C@@H]1CCC/C=C/[C@@H]2C[C@H](O)C[C@H]2[C@H](O)/C=C/C(=O)O1`, the growth with RPMI-8226 leukemia is 23.6%; in the assay with OVCAR-8 ovarian, 21.4%; in the assay on OVCAR-4 ovarian, 23.8%; with SK-OV-3 ovarian, 20.5%; with IGROV1 ovarian it was 11.8%; with OVCAR-3 ovarian, -30.8% (active). Further, the figures for the growth in the assay on HS 578T breast, in the assay with NCI/ADR-RES ovarian and in the assay with T-47D breast were 31.3%, 1.8% (active) and -40.9% (active), respectively.

As to `O=C(NC1C(O)OC(CO)C(O)C1O)NS(=O)(=O)c1ccc(Cl)cc1` (stereo not drawn), the growth was 102% with OVCAR-8 ovarian; 99.7% in the assay on OVCAR-5 ovarian; 105% in the assay on OVCAR-4 ovarian; 105% in the assay on SK-OV-3 ovarian; 107% in the assay with IGROV1 ovarian; 112% in the assay with OVCAR-3 ovarian. Also, the growth with HS 578T breast was 98.7%; in the assay with NCI/ADR-RES ovarian it was 105%; in the assay with T-47D breast, 91.3%.

For the compound `O=C(CN1C=NC2C(N3CCOCC3)=NC=NC21)c1ccc(Br)cc1` (stereo not drawn), the growth in the assay on OVCAR-8 ovarian was 100%; with OVCAR-5 ovarian, 99%; in the assay on OVCAR-4 ovarian, 97%; in the assay on IGROV1 ovarian, 95.6%; with OVCAR-3 ovarian it was 108%; in the assay with HS 578T breast it was 102%. In addition, the growth in the assay with NCI/ADR-RES ovarian is 103%; in the assay on T-47D breast, 101%.

For `NS(=O)(=O)c1ccc(CCN=C=S)cc1`, the growth in the assay on OVCAR-8 ovarian was 30.1%; in the assay with OVCAR-5 ovarian it was 85.5%; in the assay with OVCAR-4 ovarian, 42.8%; with SK-OV-3 ovarian, 122%; with IGROV1 ovarian, 25.6%; in the assay on OVCAR-3 ovarian it was -18.6% (active). Besides, the growth in the assay with HS 578T breast is 39.7%; in the assay with NCI/ADR-RES ovarian, 83.6%.

`COC(=O)[C@@H]1CCCN1C(=O)[C@H]1CCCN1C(=O)[C@@H](Cc1c[nH]c2ccccc12)NC(=S)Nc1cc(C(F)(F)F)cc(C(F)(F)F)c1`: the growth in the assay with OVCAR-8 ovarian was 61.3%; in the assay with OVCAR-5 ovarian it was 60.1%; in the assay on OVCAR-4 ovarian, 47.2%; with SK-OV-3 ovarian, 69.6%; in the assay on IGROV1 ovarian, 29.2%; in the assay on OVCAR-3 ovarian, 47%. The results for the growth in the assay with HS 578T breast, in the assay on NCI/ADR-RES ovarian and in the assay on T-47D breast were 11.6%, 67.1% and 37.3%, respectively.

For `O=Cc1c(OCc2cnnn2CC(=O)Nc2ccc(Br)cc2)ccc2ccccc12`, the growth in the assay with RPMI-8226 leukemia is 104%; in the assay on OVCAR-8 ovarian, 96.1%; in the assay with OVCAR-5 ovarian, 95%; in the assay with IGROV1 ovarian, 85.9%; in the assay on OVCAR-3 ovarian it was 97.2%; with HS 578T breast, 85.1%. Moreover, the growth in the assay on NCI/ADR-RES ovarian was 90.5%; in the assay on T-47D breast, 78.7%.

`CCOC(=O)c1sc(-c2ccc(OS(=O)(=O)C[C@]34CCC(CC3=O)C4(C)C)c(C=O)c2)nc1C`: the growth was 11.6% in the assay with OVCAR-8 ovarian; 46.9% in the assay on OVCAR-5 ovarian; 18.6% with OVCAR-4 ovarian; 46% in the assay with SK-OV-3 ovarian; -21.8% (active) in the assay on IGROV1 ovarian; -5% (active) in the assay with OVCAR-3 ovarian. Also, the growth with HS 578T breast is 31.6%; in the assay on NCI/ADR-RES ovarian it was 11%.

Turning to `COc1ccc(/C=C/C(=O)c2ccc(Nc3nc(NCCO)nc(Nc4ccc(Cl)cc4)n3)cc2)cc1`, the growth in the assay on RPMI-8226 leukemia is 8.06% (active); in the assay with OVCAR-8 ovarian, 71.8%; in the assay on OVCAR-5 ovarian it was 95.7%; in the assay on IGROV1 ovarian it was 98%; in the assay with OVCAR-3 ovarian, 73.1%; in the assay with HS 578T breast, 87.5%. Also, the growth is 83.2% in the assay with NCI/ADR-RES ovarian and 38% in the assay on T-47D breast.

Consider `COc1ccc(CSc2nnc(SCC(=O)Nc3ccc(Cl)cc3)s2)cc1`, for which the growth in the assay with OVCAR-8 ovarian is 84.4%; in the assay on OVCAR-5 ovarian, 90.6%; with OVCAR-4 ovarian, 84.7%; with SK-OV-3 ovarian, 103%; with IGROV1 ovarian, 63.6%; in the assay with OVCAR-3 ovarian, 91.2%. The results for the growth in the assay on HS 578T breast, in the assay on NCI/ADR-RES ovarian and in the assay with T-47D breast were 75.6%, 47.6% and 67.2%, respectively.

For `O=C(CN1C=NC2C(N3CCOCC3)=NC=NC21)c1cccc2ccccc12` (stereo not drawn), the growth in the assay with OVCAR-8 ovarian is 97%; in the assay on OVCAR-5 ovarian, 92%; in the assay on OVCAR-4 ovarian, 97.1%; with IGROV1 ovarian, 90.8%; in the assay with OVCAR-3 ovarian, 101%; in the assay on HS 578T breast, 102%. Further, the growth with NCI/ADR-RES ovarian is 104%; in the assay with T-47D breast, 90.7%.

In the case of `O=C1N=c2ccccc2=C1c1sc(=Nc2ccccc2)n(Nc2ccccc2)c1O`, the growth is 105% in the assay with OVCAR-8 ovarian; 101% with OVCAR-5 ovarian; 43.5% in the assay on OVCAR-4 ovarian; 96.2% in the assay on IGROV1 ovarian; 110% in the assay on OVCAR-3 ovarian; 102% with HS 578T breast. For the same compound, the values for the growth in the assay with NCI/ADR-RES ovarian and in the assay on T-47D breast were 108% and 97.6%, respectively.

For `CN1C(=O)N(C)C2(c3ccccc3)n3c(s/c(=C\c4ccccc4)c3=O)=NNC12c1ccccc1` (stereo not drawn), the growth was 96.8% in the assay on OVCAR-8 ovarian; 99.9% in the assay with OVCAR-5 ovarian; 100% with OVCAR-4 ovarian; 97.9% in the assay on IGROV1 ovarian; 103% with OVCAR-3 ovarian; 102% in the assay on HS 578T breast. Further, the growth was 88.3% in the assay with NCI/ADR-RES ovarian and 81.9% with T-47D breast.

`O=C(CSc1ncccc1C(=O)O)Nc1ccc(Oc2ccccc2)cc1`: the growth was 103% in the assay with OVCAR-8 ovarian; 108% in the assay on OVCAR-5 ovarian; 89.4% with OVCAR-4 ovarian; 100% with SK-OV-3 ovarian; 104% in the assay with IGROV1 ovarian; 109% in the assay on OVCAR-3 ovarian. Moreover, the figures for the growth in the assay with HS 578T breast, in the assay with NCI/ADR-RES ovarian and in the assay on T-47D breast were 92%, 100% and 103%, respectively.
